“And” between values parts separate entries of the source, which are not always exact repeats. Identical values can stand only once. The whole screen tested about 6,400 compounds, of which about 610 (9.5%) were called active. The sample as a whole holds a higher share of actives than the screen did. Unmarked numbers belong to inactive results. Cut-off read from the data, not from the text of the source: active = activity change below about -70%; inconclusive = no clear call, values can overlap the other calls; inactive = above that. *1 amine or outer side, *2 acyl side, *3 side chain or, on linkers, in order; H or OH if unused. Where a SMILES comes first, the peptide text is derived from it. Side-chain parts run from the residue outwards. [ ]: non-standard residue; d: D form. The star is where a group is joined. Ethylenediamine = C(CN[*:2])N[*:1]; Hyp = O=C(O)[C@@H]1C[C@@H](O)CN1; Phg = N[C@H](C(=O)O)c1ccccc1; CO = O=C([*:1])[*:2]; Bn = c1ccc(C*)cc1
Assay: T. gondii ME49Luc in HeLa cells, luciferase assay, 72 h, no IFN-y (AID 1259421)
Conditions: stronger effect = lower value, concentration not given here

Row | SMILES | activity change, negative = inhibition
1 | CCCC[C@H](NC(=O)[C@@H]1[C@@H]2[C@H](CN1C(=O)[C@@H](NC(=O)NC1(CS(=O)(=O)C(C)(C)C)CCCCC1)C(C)(C)C)C2(C)C)C(=O)C(=O)NC1CC1 | 23.2%
2 | Ic1cc(-c2ccccc2)ncn1 | 1.75%
3 | COc1cc2c(cc1OC)CC(=O)N(CCCN(C)C[C@@H]1Cc3cc(OC)c(OC)cc31)CC2 | 13.9%
4 | NC(=O)C1CC2(NC(=O)NC2=O)c2cc(F)ccc2O1 (stereo not drawn) | 12.6%
5 | CC(=O)OCC(=O)[C@@]1(O)CCC2C3CCC4=CC(=O)CC[C@]4(C)C3[C@@H](O)C[C@@]21C (stereo partly drawn) | -6.4% and -14.3%
6 | Nc1ncnc2c1C(=O)N(c1ccc(C3CCC(CC(=O)O)CC3)cc1)CCO2 (stereo not drawn) | 6.2%
7 | COc1cc(O)c(C(=O)c2ccccc2)cc1O | 6.03%
8 | Nc1nc(NCCNc2ncc(-n3ccnc3)c(-c3ccc(Cl)cc3Cl)n2)ccc1[N+](=O)[O-] | 38.7%
9 | C=CC(=O)Nc1cc(Nc2nccc(-c3cn(C)c4ccccc34)n2)c(OC)cc1N(C)CCN(C)C | -63.1%
10 | Cc1c[nH]c2ccccc12 | -2.35%
11 | CNC(=O)c1cccc2cc(Oc3ccnc4cc(OCC5(N)CC5)c(OC)cc34)ccc12 | -25%
12 | CCOC(=O)[C@@H](N)Cc1ccc(-c2cc(O[C@H](c3ccc(Cl)cc3-n3ccc(C)n3)C(F)(F)F)nc(N)n2)cc1 | -85% (active)
13 | C[C@H](NC(=O)[C@@H](O)c1cc(F)cc(F)c1)C(=O)N[C@@H]1C(=O)N(C)c2ccccc2-c2ccccc21 | 26.6%
14 | OCCn1cc(-c2ccc3c(c2)CC/C3=N\O)c(-c2ccncc2)n1 | -63.9% and -44.3%
15 | Cc1ccc(NC(=O)c2ccc(CN3CCN(C)CC3)cc2)cc1Nc1nc(-c2cccnc2)cs1 | 47.7%
16 | C=C[C@@]1(C)CC(=O)[C@]2(O)[C@@]3(C)[C@@H](O)CCC(C)(C)[C@@H]3[C@H](OC(=O)CCN(C)C)[C@H](OC(C)=O)[C@@]2(C)O1 | 0.0952%
17 | NC(N)=NC(N)=NCCc1ccccc1 | -13.4%
18 | CS(=O)(=O)c1ccc(Cn2c3c(c4cc(F)cc(F)c42)CCCC3CC(=O)O)cc1 (stereo not drawn) | 1.13% and 1.18%
19 | C=CC(=O)N1CCC[C@@H](n2nc(-c3ccc(Oc4ccccc4)cc3)c3c(N)ncnc32)C1 | -76.1% (active)
20 | OCCOCCN1CCN(C(c2ccccc2)c2ccc(Cl)cc2)CC1 (stereo not drawn) | -71.5% (active)
21 | C[C@]1(Cn2ccnn2)C(C(=O)O)N2C(=O)CC2S1(=O)=O (stereo partly drawn) | 0.084%
22 | COCCCCC(=NOCCN)c1ccc(C(F)(F)F)cc1 | 4.87%
23 | CCCCOc1ccc(C(=O)CCN2CCCCC2)cc1 | 1.11%
24 | NCCCC[C@@H]1NC(=O)[C@@H](Cc2c[nH]c3ccccc23)NC(=O)[C@H](c2ccccc2)NC(=O)[C@@H]2C[C@@H](OC(=O)NCCN)CN2C(=O)[C@H](Cc2ccccc2)NC(=O)[C@H](Cc2ccc(OCc3ccccc3)cc2)NC1=O (cyclo([Hyp]([CO-Ethylenediamine])[Phg][dW]KY(Bn)F)) | 9.07%
25 | COc1ccc(-c2cc3c(C)nc(N)nc3n(C3CCC(OCCO)CC3)c2=O)cn1 (stereo not drawn) | -79.8% (active)
26 | CN1CC[C@@H](c2c(O)cc(O)c3c(=O)cc(-c4ccccc4Cl)oc23)[C@@H]1CO | -78.4% (active)

Row | SMILES | activity change, negative = inhibition
27 | Cc1cccc(Oc2cnc(=O)[nH]c2)c1 | 9.21%
28 | O=C(O)CCc1cc(C(=O)c2ccc(OC3CCCC3)cc2O)ccc1OCc1ccc2c(=O)[nH]oc2c1 | 6.19%
29 | CC(C)C(NS(=O)(=O)c1ccc(-c2ccc(Br)cc2)cc1)C(=O)O (stereo not drawn) | 9.87%
30 | Cc1cc(O)c(C=O)c2c1C(=O)Oc1c(C)c(O)c3c(c1O2)C(O)OC3=O (stereo not drawn) | -75.6% (active)
31 | N=C1CCCN1Cc1[nH]c(=O)[nH]c(=O)c1Cl | 3.86%
32 | CS(=O)(=O)NC(=O)CCC/C=C\C[C@H]1C(=O)C[C@@H](O)[C@@H]1/C=C/[C@@H](O)COc1ccccc1 | 0.217%
33 | C[C@@H](NC(=O)c1ncnc(N)c1Cl)c1ncc(C(=O)Nc2cc(C(F)(F)F)c(Cl)cn2)s1 | 10.6%
34 | CC(C)n1cnc2c(NCc3ccccc3)nc(NCCCO)nc21 | 0.139%
35 | O=C(c1cncc(Br)c1)N1CCC(N2CCCC2)CC1 | 15.9%
36 | O=C(NNc1nc2cc(F)ccc2n2cccc12)c1cnccn1 | -77.3% (active)
37 | O=C(Cc1ccccc1)Nc1nc2ccc(Cl)cc2c2nc(-c3ccco3)nn12 | 2.82% and 3.45%
38 | C#Cc1cnc2[nH]c(=O)n(C(CC)CC)c2n1 | 0.376%
39 | COc1cc(/C=C2\CCCN([C@@H](C)c3ccc(F)cc3)C2=O)ccc1-n1cnc(C)c1 | -5.26%
40 | O=C(Nc1ccncc1)Nc1ccc(-c2nc(N3CCOCC3)nc(N3C4CCC3COC4)n2)cc1 | -80% (active)
41 | O=C(CCCCCN1C(=O)c2cccc3cccc(c23)C1=O)NO | -90.6% (active)
42 | NC(N)=NC(=O)c1cnccn1 | 11.4%
43 | C#Cc1cccc(Nc2ncnc3cc(OC)c(OCCCCCCC(=O)NO)cc23)c1 | -82.6% (active)
44 | Cc1cnc(CNC(=O)c2c(=O)c3ccc(N4CCCN(C)CC4)nc3n3c2sc2ccccc23)cn1 | -82.2% (active)
45 | Nc1ncnc2c1c(-c1cccc(OCc3ccccc3)c1)cn2C1CC(CN2CCC2)C1 (stereo not drawn) | -81.2% (active)
46 | CC1(C)CC(=O)c2c(C(F)(F)F)nn(-c3ccc(C(N)=O)c(NC4CCC(O)CC4)c3)c2C1 (stereo not drawn) | -81.9% (active)
47 | O=C1OC(=O)C2C3CCC(O3)C12 (stereo not drawn) | -85.1% (active)
48 | CC(=O)N1CCCC1C(=O)O (stereo not drawn) | 6.22%
49 | O=c1[nH]c(=O)c2[nH]c(=O)[nH]c2[nH]1 | 3.85%
50 | CN[C@@H](C)[C@H]1[C@H](O)C[C@@]2(C)[C@@H]3CC[C@H]4C(C)(C)[C@@H](NC)CC[C@@]45C[C@@]35CC[C@]12C | 6.16%
51 | Cc1cc2ncc(-c3ccccc3)nc2cc1C | 459%
52 | C[C@H]1[C@H](C)CC[C@]2(C(=O)O)CC[C@]3(C)C(=CCC4[C@@]5(C)C[C@@H](O)[C@H](O)[C@@](C)(CO)C5CC[C@]43C)[C@H]12 (stereo partly drawn) | 14.3%

Row | SMILES | activity change, negative = inhibition
53 | COC(=O)[C@@]1(C)CCC[C@]2(C)c3ccc(O)c(C(C)C)c3CCC12 (stereo partly drawn) | -72.7% (active)
54 | CN(C)C(=O)NC1CCC(CCN2CCN(c3cccc(Cl)c3Cl)CC2)CC1 (stereo not drawn) | 3.31%
55 | CC(C)(C)C1CCC(CC2C(=O)C(=O)c3ccccc3C2=O)CC1 (stereo not drawn) | -75.1% (active)
56 | O=C(NCCCCN1CCOCC1)c1cc2ccccc2o1 | 0.553%
57 | CN(C)Cc1cccc(N=C(c2ccccc2)c2c(O)[nH]c3cc(C(N)=O)ccc23)c1 | 9.28% and -68.3%
58 | O=C(O)CC/C=C\CC[C@@H]1[C@@H](N2CCCCC2)[C@@H](O)C[C@@H]1OCc1ccc(-c2ccccc2)cc1 | -4.54%
59 | COc1cc(NC(=O)c2ccccn2)ccc1Cl | 132%
60 | CCC(=O)OCC(=O)[C@@]1(OC(=O)CC)[C@@H](C)CC2C3CCC4=CC(=O)C=C[C@]4(C)C3(F)[C@@H](O)C[C@@]21C (stereo partly drawn) | -0.442%
61 | c1ccc(C(NCCNC(c2ccccc2)c2ccccc2)c2ccccc2)cc1 | -24.5% and -4.76%
62 | C=CC(=O)Nc1ccc(Cl)cc1 | 16.9%
63 | Fc1ccc(-c2nc3n(c2-c2ccncc2)CCS3)cc1 | -79.8% (active)
64 | C=C1C(=O)O[C@H]2[C@H]1CC/C(C)=C\CC[C@@]1(C)O[C@@H]21 | 7.41%
65 | CC1(C)O[C@@H]2CC3C4CCC5=CC(=O)C=C[C@]5(C)C4[C@@H](O)C[C@]3(C)[C@]2(C(=O)CO)O1 (stereo partly drawn) | 0.966%
66 | NC1=N[C@H]2[C@H](CS[C@H]2CCCCC(=O)O)N1 | 20.2%
67 | CC(C)(C)c1ccc(-c2nc3ccccc3[nH]2)cc1 | -87.4% (active)
68 | O=C(NC1CCN(CCCCC2(C(=O)NCC(F)(F)F)c3ccccc3-c3ccccc32)CC1)c1ccccc1-c1ccc(C(F)(F)F)cc1 | -89% (active)
69 | CCCS(=O)(=O)Nc1ccc(F)c(C(=O)c2c[nH]c3ncc(Cl)cc23)c1F | -26.4%
70 | NC(=O)c1[nH]cnc1O | 5.36%
71 | C[N+](C)(C)[C@@H](Cc1c[nH]c(=S)[nH]1)C(=O)O | 3.37%
72 | O=c1[nH]cc(F)c(=O)[nH]1 | -79.7% (active) and -73.9% (active)
73 | CC1(C)[C@@H](O[C@H]2O[C@H](C(=O)O)[C@@H](O)[C@H](O)[C@@H]2O[C@@H]2O[C@H](C(=O)O)[C@@H](O)[C@H](O)[C@H]2O)CC[C@@]2(C)[C@H]3C(=O)C=C4[C@@H]5C[C@@](C)(C(=O)O)CC[C@]5(C)CC[C@@]4(C)[C@]3(C)CC[C@@H]12 | 5.63%
74 | CC(C)=CCC/C(C)=C/COc1ccc2ccc(=O)oc2c1 | 17.8%
75 | O=C(O)[C@H]1CN(CCCP(=O)(O)O)CCN1 | 4.53%
76 | COc1cc2nccc(Oc3ccc(NC(=O)C4(C(=O)Nc5ccc(F)cc5)CC4)cc3)c2cc1OC | -93.3% (active)
77 | C=CC(=O)Nc1cccc(Nc2nc(Nc3ccc(N4CCN(C(C)=O)CC4)cc3OC)ncc2C(F)(F)F)c1 | 15.7%
78 | CC(CCC(=O)NCC(=O)O)C1CCC2C3CCC4CC(O)CCC4(C)C3CC(O)C12C (stereo not drawn) | -5.76%

From PubChem BioAssay AID1259421 (Broad Institute, 2018)
